Measured values published in the supplement of paper PMC12282887.
± gives the standard deviation of the averaged measurements.

What was measured:
Test in all cases: promoter activity interaction Z-score (Lux/OD deviation from empty-vector control); higher = stronger promoter induction by the compound
[1] = system: E. coli BW25113 acrABp lux reporter
Procedure, shortened: (§1)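 E. coli BW25113 (wild type or marA, soxS or rob deletion) carrying low-copy luxCDABE promoter reporters grew in 40 µl LB Lennox in 384-well plates at 37°C. Each compound was tested at four 1:2 dilutions in biological duplicates. OD600 and luminescence were read every 30 min for 12 h. Areas were taken over 0–8 h (wild type) or 1–9 h (mutants), and wells below 10% of median growth area were removed. The score is the Z-transformed residual of growth-normalised luminescence fitted against the empty-vector control.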

[2] = system: E. coli BW25113 marRABp lux reporter
Procedure, shortened: as §1

[3] = system: E. coli BW25113 micFp lux reporter
Procedure, shortened: as §1

[4] = system: E. coli BW25113 ompFp lux reporter
Procedure, shortened: as §1

[5] = system: E. coli BW25113 robp lux reporter
Procedure, shortened: as §1

[6] = system: E. coli BW25113 soxSp lux reporter
Procedure, shortened: as §1

[7] = system: E. coli BW25113 tolCp lux reporter
Procedure, shortened: as §1

[8] = 23.5 µg/ml, genetic background: wild type
[9] = 23.5 µg/ml, genetic background: ΔmarA
[10] = 23.5 µg/ml, genetic background: Δrob
[11] = 23.5 µg/ml, genetic background: ΔsoxS
[12] = 47.1 µg/ml, genetic background: wild type
[13] = 47.1 µg/ml, genetic background: ΔmarA
[14] = 47.1 µg/ml, genetic background: Δrob
[15] = 47.1 µg/ml, genetic background: ΔsoxS
[16] = 94.1 µg/ml, genetic background: wild type
[17] = 94.1 µg/ml, genetic background: ΔmarA
[18] = 94.1 µg/ml, genetic background: Δrob
[19] = 94.1 µg/ml, genetic background: ΔsoxS
[20] = 188.3 µg/ml, genetic background: wild type
[21] = 188.3 µg/ml, genetic background: ΔmarA
[22] = 188.3 µg/ml, genetic background: Δrob
[23] = 188.3 µg/ml, genetic background: ΔsoxS

## C[C@H](CCC(=O)O)[C@H]1CC[C@H]2[C@@H]3CC[C@@H]4C[C@H](O)CC[C@]4(C)[C@H]3CC[C@]12C [Lithocholic acid]
[1]; [8]
  promoter activity interaction Z-score: 0.128 ± 0.083
[1]; [9]
  promoter activity interaction Z-score: 1.34 ± 2.3
[1]; [10]
  promoter activity interaction Z-score: 0.0671 ± 0.095
[1]; [11]
  promoter activity interaction Z-score: -0.142 ± 0.031
[1]; [12]
  promoter activity interaction Z-score: 0.171 ± 0.17
[1]; [13]
  promoter activity interaction Z-score: 0.66 ± 0.77
[1]; [14]
  promoter activity interaction Z-score: 0.304 ± 0.021
[1]; [15]
  promoter activity interaction Z-score: -0.0227 ± 0.072
[1]; [16]
  promoter activity interaction Z-score: -0.00199 ± 0.34
[1]; [17]
  promoter activity interaction Z-score: 0.576 ± 0.88
[1]; [18]
  promoter activity interaction Z-score: -0.304 ± 0.19
[1]; [19]
  promoter activity interaction Z-score: -0.652 ± 0.55
[1]; [20]
  promoter activity interaction Z-score: -0.12 ± 0.18
[1]; [21]
  promoter activity interaction Z-score: 0.897 ± 2.2
[1]; [22]
  promoter activity interaction Z-score: -0.207 ± 0.095
[1]; [23]
  promoter activity interaction Z-score: -0.566 ± 1.5
[2]; [8]
  promoter activity interaction Z-score: 0.0125 ± 0.049
[2]; [9]
  promoter activity interaction Z-score: 0.215 ± 0.24
[2]; [10]
  promoter activity interaction Z-score: 0.171 ± 0.16
[2]; [11]
  promoter activity interaction Z-score: -0.00159 ± 0.033
[2]; [12]
  promoter activity interaction Z-score: 0.0767 ± 0.14
[2]; [13]
  promoter activity interaction Z-score: 0.199 ± 0.2
[2]; [14]
  promoter activity interaction Z-score: 0.159 ± 0.08
[2]; [15]
  promoter activity interaction Z-score: 0.29 ± 0.41
[2]; [16]
  promoter activity interaction Z-score: -0.14 ± 0.0041
[2]; [17]
  promoter activity interaction Z-score: -0.0736 ± 0.21
[2]; [18]
  promoter activity interaction Z-score: 0.0252 ± 0.008
[2]; [19]
  promoter activity interaction Z-score: -0.23 ± 0.21
[2]; [20]
  promoter activity interaction Z-score: -0.189 ± 0.024
[2]; [21]
  promoter activity interaction Z-score: 0.0134 ± 0.26
[2]; [22]
  promoter activity interaction Z-score: 0.123 ± 0.086
[2]; [23]
  promoter activity interaction Z-score: 0.0918 ± 0.55
[3]; [8]
  promoter activity interaction Z-score: -0.113 ± 0.26
[3]; [9]
  promoter activity interaction Z-score: 0.16 ± 0.35
[3]; [10]
  promoter activity interaction Z-score: 0.238 ± 0.17
[3]; [11]
  promoter activity interaction Z-score: -0.193 ± 0.12
[3]; [12]
  promoter activity interaction Z-score: 0.314 ± 0.66
[3]; [13]
  promoter activity interaction Z-score: 0.226 ± 0.41
[3]; [14]
  promoter activity interaction Z-score: 0.0535 ± 0.017
[3]; [15]
  promoter activity interaction Z-score: 0.243 ± 0.36
[3]; [16]
  promoter activity interaction Z-score: 0.275 ± 0.18
[3]; [17]
  promoter activity interaction Z-score: 0.187 ± 0.33
[3]; [18]
  promoter activity interaction Z-score: 0.0887 ± 0.27
[3]; [19]
  promoter activity interaction Z-score: -0.363 ± 0.17
[3]; [20]
  promoter activity interaction Z-score: -0.215 ± 0.76
[3]; [21]
  promoter activity interaction Z-score: 0.379 ± 0.47
[3]; [22]
  promoter activity interaction Z-score: -0.0294 ± 0.12
[3]; [23]
  promoter activity interaction Z-score: -0.253 ± 0.14
[4]; [8]
  promoter activity interaction Z-score: -0.331 ± 0.28
[4]; [9]
  promoter activity interaction Z-score: 0.388 ± 0.35
[4]; [10]
  promoter activity interaction Z-score: 0.233 ± 0.41
[4]; [11]
  promoter activity interaction Z-score: -0.266 ± 0.66
[4]; [12]
  promoter activity interaction Z-score: -0.361 ± 0.42
[4]; [13]
  promoter activity interaction Z-score: -0.326 ± 0.22
[4]; [14]
  promoter activity interaction Z-score: 0.512 ± 0.58
[4]; [15]
  promoter activity interaction Z-score: 0.0216 ± 0.97
[4]; [16]
  promoter activity interaction Z-score: -1.02 ± 0.35
[4]; [17]
  promoter activity interaction Z-score: -0.0279 ± 0.11
[4]; [18]
  promoter activity interaction Z-score: -0.2 ± 0.59
[4]; [19]
  promoter activity interaction Z-score: -1.15 ± 0.78
[4]; [20]
  promoter activity interaction Z-score: -0.885 ± 0.27
[4]; [21]
  promoter activity interaction Z-score: -0.942 ± 0.53
[4]; [22]
  promoter activity interaction Z-score: -0.571 ± 0.34
[4]; [23]
  promoter activity interaction Z-score: -0.828 ± 0.72
[5]; [8]
  promoter activity interaction Z-score: 0.566 ± 0.055
[5]; [9]
  promoter activity interaction Z-score: 1.44 ± 0.64
[5]; [10]
  promoter activity interaction Z-score: 0.487 ± 0.029
[5]; [11]
  promoter activity interaction Z-score: 0.99 ± 0.62
[5]; [12]
  promoter activity interaction Z-score: -0.0796 ± 0.041
[5]; [13]
  promoter activity interaction Z-score: 0.19 ± 0.14
[5]; [14]
  promoter activity interaction Z-score: 0.443 ± 0.039
[5]; [15]
  promoter activity interaction Z-score: 1.04 ± 0.47
[5]; [16]
  promoter activity interaction Z-score: -0.0166 ± 0.45
[5]; [17]
  promoter activity interaction Z-score: 1.08 ± 0.44
[5]; [18]
  promoter activity interaction Z-score: 0.223 ± 0.44
[5]; [19]
  promoter activity interaction Z-score: 0.195 ± 0.21
[5]; [20]
  promoter activity interaction Z-score: -0.492 ± 1.1
[5]; [21]
  promoter activity interaction Z-score: 0.59 ± 0.34
[5]; [22]
  promoter activity interaction Z-score: 0.0946 ± 0.17
[5]; [23]
  promoter activity interaction Z-score: 0.391 ± 0.17
[6]; [8]
  promoter activity interaction Z-score: 0.313 ± 0.3
[6]; [9]
  promoter activity interaction Z-score: -0.0502 ± 0.087
[6]; [10]
  promoter activity interaction Z-score: 0.0422 ± 0.029
[6]; [11]
  promoter activity interaction Z-score: 0.057 ± 0.13
[6]; [12]
  promoter activity interaction Z-score: -0.126 ± 0.1
[6]; [13]
  promoter activity interaction Z-score: -0.195 ± 0.067
[6]; [14]
  promoter activity interaction Z-score: 0.0214 ± 0.095
[6]; [15]
  promoter activity interaction Z-score: -0.0763 ± 0.36
[6]; [16]
  promoter activity interaction Z-score: -0.137 ± 0.33
[6]; [17]
  promoter activity interaction Z-score: -0.217 ± 0.014
[6]; [18]
  promoter activity interaction Z-score: -0.165 ± 0.32
[6]; [19]
  promoter activity interaction Z-score: -0.531 ± 0.61
[6]; [20]
  promoter activity interaction Z-score: -0.578 ± 0.011
[6]; [21]
  promoter activity interaction Z-score: -0.284 ± 0.089
[6]; [22]
  promoter activity interaction Z-score: -0.408 ± 0.33
[6]; [23]
  promoter activity interaction Z-score: -0.418 ± 0.97
[7]; [8]
  promoter activity interaction Z-score: 0.238 ± 0.82
[7]; [9]
  promoter activity interaction Z-score: 1.52 ± 0.56
[7]; [10]
  promoter activity interaction Z-score: 0.914 ± 0.84
[7]; [11]
  promoter activity interaction Z-score: 0.608 ± 1.3
[7]; [12]
  promoter activity interaction Z-score: -0.0238 ± 0.039
[7]; [13]
  promoter activity interaction Z-score: 0.952 ± 0.099
[7]; [14]
  promoter activity interaction Z-score: 1.24 ± 0.98
[7]; [15]
  promoter activity interaction Z-score: 1.3 ± 0.12
[7]; [16]
  promoter activity interaction Z-score: 0.429 ± 0.87
[7]; [17]
  promoter activity interaction Z-score: 1.04 ± 0.5
[7]; [18]
  promoter activity interaction Z-score: 0.552 ± 0.78
[7]; [19]
  promoter activity interaction Z-score: 0.284 ± 0.072
[7]; [20]
  promoter activity interaction Z-score: 0.995 ± 0.41
[7]; [21]
  promoter activity interaction Z-score: 0.554 ± 0.33
[7]; [22]
  promoter activity interaction Z-score: 0.54 ± 0.74
[7]; [23]
  promoter activity interaction Z-score: 0.774 ± 1.2
